Results reported in PubChem BioAssay (Tox21).
Where “and” joins values, the source holds several entries; their conditions need not be identical. Identical values can stand only once. Inconclusive results are not listed. Some compounds were tested as several samples or in several runs, with calls that do not always agree. Calls of active or inactive are those of the source. Unless noted, calls follow the shape of the dose curve; as a rule, active = well fitted curve in the direction sought with a large enough effect in the repeat runs; inconclusive = weak or mixed curves; inactive = no such curve, though single readings can be large; an effect the other way counts as inactive or inconclusive.

What was measured:
[1] = qHTS assay to identify small molecule agonists of H2AX - cell viability counter screen (AID 1224847; calls by dose curve; also: nearly all actives have a fitted effect of over 30% in size; also: potency is read from the fitted curve at half-maximal effect)
In short: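 CHO-K1 cells plated overnight at 37C, then exposed 3 h at 37C to compounds at 15 concentrations (0.76% DMSO final). Viability by CellTiter-Glo luminescence after 30 min at room temperature.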

[2] = qHTS RealTime-Glo MT Cell Viability Assay in HepG2 cells - 24 hour (AID 1224867); also: nearly all actives have a fitted effect of over 50% in size
In short: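 Compound treatment began 5 h after plating HepG2 cells (600/well) with NanoLuc luciferase and prosubstrate. Plates stayed at 37 C for 40 h; luminescence was captured at six time points, 0 h through 40 h.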

[3] = qHTS RealTime-Glo MT Cell Viability Assay in HEK293 cells - 32 hour (AID 1224868); also: nearly all actives have a fitted effect of over 50% in size; also: potency is read from the fitted curve at half-maximal effect
In short: (§1)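 Quantitative high-throughput screen of the Tox21 10K library in HEK293: cells and RealTime-Glo reagents plated together, compound added at 5 h, luminescence monitored through 40 h at 37 C.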

[4] = qHTS RealTime-Glo MT Cell Viability Assay in HepG2 cells - 40 hour (AID 1224870); also: nearly all actives have a fitted effect of over 50% in size
In short: (§2)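 HepG2 cells (600/well) mixed with RealTime-Glo MT reagent, settled 5 h at 37 C/5% CO2 before compound addition. Nonlytic NanoLuc luminescence from viable-cell prosubstrate reduction read repeatedly during 40 h treatment at 37 C.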

[5] = A CellTox Green Cytotoxicity Assay to monitor cytotoxicity in HEK293 cells - 40 hour (AID 1224871); also: nearly all actives have a fitted effect of over 45% in size; also: potency is read from the fitted curve at half-maximal effect
In short: (§3)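 Each value comes from one timepoint of a single continuous run in which HEK293 cells with CellTox Green were exposed to compound for up to 40 h at 37 C, dye fluorescence rising with cell death.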

[6] = qHTS RealTime-Glo MT Cell Viability Assay in HEK293 cells - 16 hour (AID 1224872); also: top concentration of the series differs between compounds; nearly all actives have a fitted effect of over 50% in size
In short: as §1

[7] = qHTS RealTime-Glo MT Cell Viability Assay in HepG2 cells - 8 hour (AID 1224873); also: nearly all actives have a fitted effect of over 55% in size
In short: as §2

[8] = A CellTox Green Cytotoxicity Assay to monitor cytotoxicity in HEK293 cells - 0 hour (AID 1224869); also: nearly all actives have a fitted effect of over 50% in size; also: potency is read from the fitted curve at half-maximal effect
In short: as §3

[9] = qHTS assay to identify small molecule agonists of the estrogen related receptor (ERR) signaling pathway from Tox21 library (AID 1224849; calls by dose curve; also: nearly all actives have a fitted effect of over 15% in size); conditions: ERR reporter cell line, ONE-Glo luciferase, 18 h
In short: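 We plated ERR reporter cells, waited 6 h, added compounds in DMSO by pin tool and incubated them 18 h at 37 C. ONE-Glo was then added and luminescence read after 30 min.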
% is scaled to controls: 0 for no effect and ±100 for the full control effect.

CN(C)N=O
inactive: Potency [1] | outcome [2] | Potency [3] | outcome [4] | Potency [5] | outcome [6] | outcome [7]

CC(C)=C[C@@H]1[C@@H](C(=O)OCc2coc(Cc3ccccc3)c2)C1(C)C
inactive: Potency [1] | outcome [2] | Potency [3] | Potency [8] | outcome [4] | Potency [5] | outcome [6] | outcome [7]

O=NN1CCCCCCC1
inactive: Potency [1] | outcome [2] | Potency [3] | Potency [8] | outcome [4] | Potency [5] | outcome [6] | outcome [7]

CCCN(CCC)c1c([N+](=O)[O-])cc(C(F)(F)F)cc1[N+](=O)[O-]
1.55 µM (active) and inactive: Potency [8]
inactive: Potency [1] | outcome [2] | Potency [3] | outcome [4] | Potency [5] | outcome [6] | outcome [7]

O=C(NC(=O)c1c(F)cccc1F)Nc1cc(Cl)c(OC(F)(F)C(F)C(F)(F)F)cc1Cl (stereo not given)
inactive: Potency [1] | activity change, positive = activation ([9]; at 42.5 µM (top of the series)) -26% | activity change, positive = activation ([9]; at 92.4 µM (top of the series)) -26.5% | outcome [2] | Potency [8] | outcome [4] | Potency [5] | outcome [6] | outcome [7]
12.3 µM (active) and inactive: Potency [3]

Clc1ccccc1Cl
inactive: Potency [1] | outcome [2] | Potency [3] | Potency [8] | outcome [4] | Potency [5] | outcome [6] | outcome [7]

O=S(=O)(c1ccc(O)cc1)c1ccc(O)cc1
inactive: Potency [1] | outcome [2] | Potency [3] | Potency [8] | outcome [4] | Potency [5] | outcome [6] | outcome [7]

CCCCCCCCCl
inactive: Potency [1] | outcome [2] | Potency [3] | Potency [8] | outcome [4] | Potency [5] | outcome [6] | outcome [7]

O=c1n(Cl)c(=O)n(Cl)c(=O)n1Cl
inactive: Potency [1] | outcome [2] | Potency [3] | Potency [8] | outcome [4] | Potency [5] | outcome [6] | outcome [7]

c1ccc(OP(Oc2ccccc2)Oc2ccccc2)cc1
inactive: Potency [1] | outcome [2] | Potency [3] | Potency [8] | outcome [4] | Potency [5] | outcome [6] | outcome [7]

[N-]=[N+]=[N-]
inactive: Potency [1] | outcome [2] | Potency [3] | Potency [8] | outcome [4] | Potency [5] | outcome [6] | outcome [7]

CCCN(CCC)N=O
inactive: Potency [1] | outcome [2] | Potency [3] | Potency [8] | outcome [4] | Potency [5] | outcome [6] | outcome [7]

c1ccc2c(c1)Oc1ccccc1O2
inactive: Potency [1] | outcome [2] | Potency [3] | Potency [8] | outcome [4] | Potency [5] | outcome [6] | outcome [7]

C1CC2OC2CC1C1CO1 (stereo not given)
inactive: Potency [1] | outcome [2] | Potency [3] | Potency [8] | outcome [4] | Potency [5] | outcome [6] | outcome [7]

Nc1c(Cl)c(Cl)nc(C(=O)O)c1Cl
inactive: Potency [1] | outcome [2] | Potency [3] | outcome [4] | Potency [5] | outcome [6] | outcome [7]

CCC12COCN1COC2
inactive: Potency [1] | outcome [2] | Potency [3] | Potency [8] | outcome [4] | Potency [5] | outcome [6] | outcome [7]

O=Cc1cccc(Oc2ccccc2)c1
inactive: Potency [1] | outcome [2] | Potency [3] | Potency [8] | outcome [4] | Potency [5] | outcome [6] | outcome [7]

CCCCCCCCCCCC#N
inactive and 45.2 µM (active): Potency [8]
inactive: Potency [1] | outcome [2] | Potency [3] | outcome [4] | outcome [6] | outcome [7]
inactive and 40.3 µM (active): Potency [5]

Oc1ccccc1Cl
inactive: Potency [1] | outcome [2] | Potency [3] | Potency [8] | outcome [4] | Potency [5] | outcome [6] | outcome [7]

CCC[N+](=O)[O-]
38.2 µM (active) and inactive: Potency [5]
inactive: Potency [1] | outcome [2] | Potency [3] | Potency [8] | outcome [4] | outcome [6] | outcome [7]

CC(C)C#N
inactive: Potency [1] | outcome [2] | Potency [3] | Potency [8] | outcome [4] | Potency [5] | outcome [6] | outcome [7]

C[C@]12CC[C@H]3[C@@H](CC[C@@]45O[C@@H]4C(O)=C(C#N)C[C@]35C)[C@@H]1CC[C@@H]2O
inactive: Potency [1] | outcome [2] | Potency [3] | Potency [8] | outcome [4] | Potency [5] | outcome [6] | outcome [7]

c1ccc2c(c1)oc1ccccc12
inactive: Potency [1] | outcome [2] | Potency [3] | Potency [8] | outcome [4] | outcome [6] | outcome [7]

C#CCN(C)[C@H](C)Cc1ccccc1
inactive: Potency [1] | outcome [2] | Potency [3] | Potency [8] | outcome [4] | Potency [5] | outcome [6] | outcome [7]

CCOP(OCC)OCC
inactive: Potency [1] | outcome [2] | outcome [4] | Potency [5] | outcome [6] | outcome [7]

CCCC1COC(Cn2cncn2)(c2ccc(Cl)cc2Cl)O1 (stereo not given)
inactive: outcome [2] | outcome [4] | outcome [7]
active: Potency [1] 115 µM | Potency [3] 22.3 µM and 24.5 µM

CC(NC(C)(C)C)C(=O)c1cccc(Cl)c1 (stereo not given)
inactive: Potency [1] | outcome [2] | outcome [4] | Potency [5] | outcome [6] | outcome [7]

ClCc1cccnc1
inactive: Potency [1] | outcome [2] | outcome [4] | Potency [5] | outcome [6] | outcome [7]

O=c1[nH]c2ccccc2c(=O)o1
inactive: Potency [1] | outcome [2] | outcome [4] | Potency [5] | outcome [6] | outcome [7]
